Results published in PubChem BioAssay AID1321 (The Scripps Research Institute Molecular Screening Center, 2008).
The whole screen tested about 220,000 compounds, of which about 2,600 (1.2%) were called active. Many of the other results were omitted from the sample, so actives are more common in it than they were. A number with no mark means an inactive call.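 How the source made its calls: active means activation above the mean of all tested compounds plus 3 SD, set per screening run (cut at about 8.8% in these data); inactive means the rest.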

Biological target: Wee1-like protein kinase (Homo sapiens) (UniProt P30291)
Assay: Wee1 degradation inhibitors, primary screen, cell-based, HeLa, Wee1K328M-luciferase, luminescence (AID 1321);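 further: cells exposed to compound for 20 h before luminescence read; 0% = DMSO alone and 100% = MG132 at 30 µM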
Settings: HeLa Luc-Wee1K328M stability, at 5 µM, hits give high values, 100% = proteasome inhibitor MG132 effect

Structure (SMILES)	reporter increase
O=S(=O)(/N=C(/Nc1ccccn1)c1ccccc1)c1ccc(Cl)cc1	-2.13%
CC(=O)c1cc(C#N)c(SCC(=O)C(C)(C)C)nc1C	0.58%
COCCCNC(=O)c1c(F)c(F)c(F)c(F)c1F	9.02% (active)
O=C(CSc1ccccc1F)NC1CCS(=O)(=O)C1 (stereo not given)	12.3% (active)
N/C(=N\S(=O)(=O)c1cc(C(F)(F)F)cc(C(F)(F)F)c1)c1cccs1	-2.49%
CCn1c2ccccc2c2cc(NC(=O)Nc3ccc([N+](=O)[O-])cc3C)ccc21	-2.8%
CCC(C)(C)NC(=O)C(c1ccccn1)N(C(=O)c1csnn1)c1ccccc1 (stereo not given)	1.04%
Cc1ccc(C)c(NC(=S)NNC(=O)c2csc(C)c2)c1	1.58%
CCCC(=O)Nc1nc2ccc(NC(=O)c3c(F)c(F)c(OC)c(F)c3F)cc2s1	10.8% (active)
Cc1ccccc1N(C(=O)Cc1cccs1)C(C(=O)NC1CCCCC1)c1cn(C)nc1C (stereo not given)	12.1% (active)
COc1ccccc1N(C)S(=O)(=O)c1ccc(C(=O)NC2CCCCCC2)cc1	1.14%
CCOC(=O)C1CCN(C(c2cc3cc(C)cc(C)c3[nH]c2=O)c2nnnn2C2CCCCC2)CC1 (stereo not given)	1.1%
COc1ccc(C2c3ccc(O)cc3Oc3ncn(CCCO)c(=N)c32)cc1OC (stereo not given)	2.84%
COCCn1c(=O)[nH]c(=O)c2cc(C(=O)c3cc(OC)ccc3O)cnc21	0.11%
CCCCCOC(=O)NCCOC(=O)Nc1ccc(C(=O)OCC)cc1	3.09%
NC(=S)N/N=C/c1coc2cc(Cl)ccc2c1=O	7.29%
CC(C)(C)NC(=O)CN(C(=O)c1csnn1)c1ccccc1-c1ccccc1	10.2% (active)
C/C=C/c1ccc(OCCCCN2CCC(C)CC2)c(OC)c1	28.9% (active)
CS(=O)(=O)N1CCC(C(=O)N2CCN(c3ccccc3)CC2)CC1	11.4% (active)
Cc1cccc(N2CCN(Cc3nc(C4CC4)no3)CC2)n1	-3.23%
CCCCOC(=O)CCCc1ccc([N+](=O)[O-])cc1[N+](=O)[O-]	12.8% (active)
C=CCn1c(-c2sc(-c3ccccc3)nc2C)n[nH]c1=S	-4.5%
O=C(Nc1cc(C(F)(F)F)ccc1Cl)C(=O)N1CCCCC1	0.04%
O=C(c1cc(COc2c(F)cccc2F)on1)N1CCSCC1	-0.41%
CCNc1nc(Oc2ccc(C(=O)OC)cc2)nc(N2CCOCC2)n1	1.78%

Structure (SMILES)	reporter increase
COc1ccc(CC(=O)N/N=C(\C)c2ccccn2)cc1	3.82%
CC(=O)N1CCC(N(C(=O)Nc2ccc(Cl)cc2)C(C)C)CC1	-1.37%
CCOc1ccccc1C1C(C(=O)OC)=CN(C)C=C1C(=O)OC	-2.5%
Cc1cc(C(=O)OCC(=O)Nc2nccs2)c2ccccc2n1	-2.08%
CC1(C)CN(c2ccc(-c3ccnc4ncnn34)cc2)C1=O	9.83% (active)
COC(=O)/C=C(\Oc1ccccc1)C1(O)CCCCC1	-1.22%
CCOc1ccccc1C(=O)NCc1ccco1	-0.54%
CCC(=O)/C=C1\Sc2ccccc2N1CC	-1.98%
Cc1ccc(Nc2nc(N)nc(CSc3nnc(C)s3)n2)cc1	9.2% (active)
COc1cccc(-c2nc3cc(C)ccc3o2)c1	1.41%
O=C(N/N=C/c1ccc2c(c1)OCO2)C(=O)N1CCCC1	2.71%
CCN(CC)CCNCC(=O)Nc1ccc(Oc2ccccc2)cc1	2.79%
COc1ccc(Cc2cc(-c3ccc(F)cc3)n[nH]c2=O)cc1	-0.9%
CCCC(=O)Nc1nc2ccc(NC(=O)c3cccnc3)cc2s1	3.09%
O=C(CN1CCOCC1)Nc1c(-c2ccccc2)c2cc(Br)ccc2[nH]c1=O	-2.5%
C=CCSc1nc(N)cc(=O)[nH]1	0.5%
Cc1cccc(N(C)C(=O)c2cc3c(=O)[nH]c4ccc(C)cc4c3s2)c1	0.97%
CCN(CC)CCNC(=O)CCCCCn1c(=O)[nH]c2cc(C(=O)OC)ccc2c1=O	-1.39%
O=C(O)Cc1sc(-c2ccc(C(=O)O)cc2)nc1-c1ccccc1	2%
CCn1c(-c2ccncc2)n[nH]c1=S	1.46%
Cc1ccc(NC(=S)NC(=O)/C=C/c2ccc(Cl)cc2)cc1	2.86%
COc1ccc(-n2ncc3c(N4CCCc5ccccc54)ncnc32)cc1	3.61%
COc1ccc(-c2csc(Nc3ccccn3)n2)cc1	0.98%
CC(=O)Nc1ccc(S(=O)(=O)NC(C)C(=O)OCC(=O)NC2CCCC2)cc1 (stereo not given)	11.2% (active)
COc1cc(N2C(=O)CC3(CCCC3)CC2=O)cc(OC)c1OC	-3.15%
